Assay results: PubChem BioAssay (NCI)
Compounds without any hit were thinned out: in the full panel of roughly 83,000, 20% have a hit.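 Step 1: grow cells in 96-well plates. Step 2: add test compound at a single concentration. Step 3: incubate 48 h. Step 4: record percent growth.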 Values without a mark were called inactive. Active and inactive are the calls of the source. How the source made its calls: active means growth percent below 10; inactive means the rest.

Assays:
Assay in all cases: NCI-60 one-dose screen, 48 h (100 = growth as untreated, 0 = no growth, -100 = all killed)
Conditions in all cases: 10 µM
[1] = test system: HT29 colon
[2] = test system: SNB-75 CNS
[3] = test system: SNB-19 CNS
[4] = test system: U251 CNS
[5] = test system: PC-3 prostate
[6] = test system: SK-MEL-5 melanoma
[7] = test system: UACC-62 melanoma
[8] = test system: LOX IMVI melanoma
[9] = test system: SK-MEL-28 melanoma
[10] = test system: SK-MEL-2 melanoma

## COc1cc(Cl)cc(-c2nn(-c3cccc(NC(=O)c4ccc(N5CCOCC5)c(C(F)(F)F)c4)c3)cc2-c2ccncc2)c1
[1]
  growth: 21.2%
[2]
  growth: 34.9%
[3]
  growth: 75.5%
[4]
  growth: 32.3%
[5]
  growth: 29.1%
[6]
  growth: 71.5%
[7]
  growth: 67.8%
[8]
  growth: 47.3%
[9]
  growth: 53.2%
[10]
  growth: 64.9%

## CNc1ccc(CSc2ccc(C)cc2)cc1
[1]
  growth: 100%
[2]
  growth: 60.7%
[3]
  growth: 93.3%
[4]
  growth: 52.4%
[5]
  growth: 60%
[6]
  growth: 67.7%
[7]
  growth: 86.2%
[8]
  growth: 92.1%
[9]
  growth: 93.8%
[10]
  growth: 96.8%

## CCCC(F)C(=O)O (stereo not given)
[1]
  growth: 97.5%
[2]
  growth: 99.2%
[3]
  growth: 102%
[4]
  growth: 95.9%
[5]
  growth: 90.5%
[6]
  growth: 105%
[7]
  growth: 100%
[8]
  growth: 100%
[9]
  growth: 111%
[10]
  growth: 107%

## COC(=O)C1(C)Cc2cc(OC(C)=O)c(OC(C)=O)cc2N1 (stereo not given)
[1]
  growth: 79.8%
[2]
  growth: 82%
[3]
  growth: 105%
[4]
  growth: 81.5%
[5]
  growth: 64.7%
[6]
  growth: 76.3%
[7]
  growth: 56.6%
[8]
  growth: 66%
[9]
  growth: 100%
[10]
  growth: 85.2%

## COc1ccc(NC2=NC(C)(CO)CS2)cc1 (stereo not given)
[1]
  growth: 105%
[2]
  growth: 83.5%
[3]
  growth: 103%
[4]
  growth: 101%
[5]
  growth: 82.2%
[6]
  growth: 96.3%
[7]
  growth: 96.1%
[8]
  growth: 95.7%
[9]
  growth: 106%
[10]
  growth: 108%

## COc1ccc2c(c1)sc1nc(-c3ccccc3)c(-c3ccsc3)n12
[1]
  growth: -5.75% (active)
[2]
  growth: 6.18% (active)
[3]
  growth: 40.8%
[4]
  growth: 26.9%
[5]
  growth: 16.6%
[6]
  growth: 9.67% (active)
[7]
  growth: 36.3%
[8]
  growth: 40.3%
[9]
  growth: 60.7%
[10]
  growth: 5.47% (active)

## C[C@@H]1C=C2C(=O)O[C@@H]3CC[C@H](C1)[C@]23O
[1]
  growth: 73.8%
[2]
  growth: 69.3%
[3]
  growth: 105%
[4]
  growth: 87.6%
[5]
  growth: 87.2%
[6]
  growth: 92.8%
[7]
  growth: 91.6%
[8]
  growth: 55.1%
[9]
  growth: 88.1%
[10]
  growth: 97.3%

## COc1cc2c(cc1OCCCCCCN1CCN(CC(=O)Nc3ccc(Cl)cc3C(=O)c3ccccc3Cl)CC1)N=CC1CCCN1C2=O (stereo not given)
[1]
  growth: -56.8% (active)
[2]
  growth: -84.5% (active)
[3]
  growth: -77.7% (active)
[4]
  growth: -100% (active)
[5]
  growth: -100% (active)
[6]
  growth: -100% (active)
[7]
  growth: -98.7% (active)
[8]
  growth: -93.9% (active)
[9]
  growth: -85.8% (active)
[10]
  growth: -69.6% (active)

## Fc1ccc2nc(-c3nc(-c4ccccc4)n4ccccc34)[nH]c2c1
[1]
  growth: -52.6% (active)
[2]
  growth: -44.1% (active)
[3]
  growth: -36.5% (active)
[4]
  growth: -67% (active)
[5]
  growth: -71% (active)
[6]
  growth: 4% (active)
[7]
  growth: 3.95% (active)
[8]
  growth: 15.2%
[9]
  growth: -9.19% (active)
[10]
  growth: -30.3% (active)

## CC(C)(C)NC/C(=C\c1ccccc1)C(=O)c1ccccc1
[1]
  growth: -46.1% (active)
[2]
  growth: 26.9%
[3]
  growth: 66.1%
[4]
  growth: -18.1% (active)
[5]
  growth: 0.348% (active)
[6]
  growth: -66.9% (active)
[7]
  growth: -79.3% (active)
[8]
  growth: -77% (active)
[9]
  growth: -29.2% (active)
[10]
  growth: -64.3% (active)

## Clc1ccc2c(NCCCNc3nccc(Nc4ccc(Br)cc4)n3)ccnc2c1
[1]
  growth: -80.3% (active)
[2]
  growth: -93.9% (active)
[3]
  growth: -8.34% (active)
[4]
  growth: -98.3% (active)
[5]
  growth: -33.4% (active)
[6]
  growth: -100% (active)
[7]
  growth: -87.9% (active)
[8]
  growth: -85.8% (active)
[9]
  growth: -97.2% (active)
[10]
  growth: -96.7% (active)

## CCCCN(CCCC)c1cc(C(=O)CCCCCN)c2ccccc2n1
[1]
  growth: -38% (active)
[2]
  growth: 105%
[3]
  growth: 105%
[4]
  growth: -77.9% (active)
[5]
  growth: -93.2% (active)
[6]
  growth: 98.3%
[7]
  growth: 105%
[8]
  growth: -18% (active)
[9]
  growth: 118%
[10]
  growth: 87.9%

## CCCCCC(=O)c1ccc(OCCCN2CCN(C(=O)OCC)CC2)cc1
[1]
  growth: 102%
[2]
  growth: 102%
[3]
  growth: 95.9%
[4]
  growth: 98.2%
[5]
  growth: 78.7%
[6]
  growth: 63.7%
[7]
  growth: 87%
[8]
  growth: 81.7%
[9]
  growth: 98.3%
[10]
  growth: 85.5%

## COc1ccc2c(c1)/C(=C\c1c[nH]c3ccc(OC)cc13)C(=O)N2
[1]
  growth: 24.9%
[2]
  growth: 46.7%
[3]
  growth: 77.3%
[4]
  growth: 56.2%
[5]
  growth: 60.6%
[6]
  growth: 46.3%
[7]
  growth: 39.3%
[8]
  growth: 35.9%
[9]
  growth: 71.7%
[10]
  growth: 33.4%

## Nc1cc2c(cc1Cl)-c1ccc([N+](=O)[O-])cc1/C2=N\O
[1]
  growth: 82.5%
[2]
  growth: 66.6%
[3]
  growth: 93.6%
[4]
  growth: 67.7%
[5]
  growth: 52%
[6]
  growth: 82.5%
[7]
  growth: 78%
[8]
  growth: 53.8%
[9]
  growth: 109%
[10]
  growth: 106%

## O=C1/C(=C\c2cn(C(=O)c3ccc(Cl)cc3)c3ccccc23)c2ccccc2N1C(=O)c1ccc(Cl)cc1
[1]
  growth: 70.4%
[2]
  growth: 54.4%
[3]
  growth: 98.2%
[4]
  growth: 74.2%
[5]
  growth: 65.7%
[6]
  growth: 74.9%
[7]
  growth: 88.9%
[8]
  growth: 67.2%
[9]
  growth: 103%
[10]
  growth: 49.8%

## CSCCCNC(=O)c1ccc2c(c1)/C(=C/c1[nH]c(C)cc1C)C(=O)N2
[1]
  growth: 31.2%
[2]
  growth: -1.79% (active)
[3]
  growth: 60.7%
[4]
  growth: 43.6%
[5]
  growth: 11.4%
[6]
  growth: 30.5%
[7]
  growth: 15.6%
[8]
  growth: 32.5%
[9]
  growth: 17.6%
[10]
  growth: -27.6% (active)

## COc1ccc(C2CC(c3ccc(N(C)C)cc3)=NN2c2ccc(S(N)(=O)=O)cc2)cc1 (stereo not given)
[1]
  growth: 29.6%
[2]
  growth: 69.6%
[3]
  growth: 66.6%
[4]
  growth: 26.6%
[5]
  growth: 18.9%
[6]
  growth: 69.4%
[7]
  growth: 62.3%
[8]
  growth: 54.9%
[9]
  growth: 86.3%
[10]
  growth: 79.7%

## C#Cc1ccc(-n2c(/C=C/c3ccc4ccccc4c3)nc3ncccc3c2=O)cc1
[1]
  growth: 0.964% (active)
[2]
  growth: 47.3%
[3]
  growth: 75.3%
[4]
  growth: 43.2%
[5]
  growth: 13.7%
[6]
  growth: -90.3% (active)
[7]
  growth: 26.7%
[8]
  growth: -39% (active)
[9]
  growth: 58.8%
[10]
  growth: -33.2% (active)

## COc1cc(OC)cc(-c2cncn2-c2ccc(-c3nc4cc(OC)cc(OC)c4s3)cc2)c1
[1]
  growth: 36.4%
[2]
  growth: 60.9%
[3]
  growth: 63.6%
[4]
  growth: 40.8%
[5]
  growth: 34.1%
[6]
  growth: 39.5%
[7]
  growth: 58.8%
[8]
  growth: 51.4%
[9]
  growth: 82.7%
[10]
  growth: 81.1%

## NC(=O)CC1(c2ccccc2)CCCCC1
[1]
  growth: 104%
[2]
  growth: 95.3%
[3]
  growth: 105%
[4]
  growth: 102%
[5]
  growth: 99.4%
[6]
  growth: 106%
[7]
  growth: 107%
[8]
  growth: 96.1%
[9]
  growth: 110%
[10]
  growth: 102%

## COc1cc(Nc2ccnc(NCCCNc3ccnc4cc(Cl)ccc34)n2)cc(OC)c1
[1]
  growth: -31.9% (active)
[2]
  growth: -58.6% (active)
[3]
  growth: 2.03% (active)
[4]
  growth: -64.4% (active)
[5]
  growth: 26.1%
[6]
  growth: -100% (active)
[7]
  growth: -82.5% (active)
[8]
  growth: -82.5% (active)
[9]
  growth: -100% (active)
[10]
  growth: -81.6% (active)

## CSC1=NCCCC1
[1]
  growth: 120%
[2]
  growth: 99.9%
[3]
  growth: 110%
[4]
  growth: 103%
[5]
  growth: 100%
[6]
  growth: 106%
[7]
  growth: 113%
[8]
  growth: 98.4%
[9]
  growth: 109%
[10]
  growth: 105%

## CCN(CC)CCC(=O)Nc1cccc2c1C(=O)c1c(c(O)c3ccccc3c1O)C2=O
[1]
  growth: 57.5%
[2]
  growth: 38%
[3]
  growth: 77.3%
[4]
  growth: 64.6%
[5]
  growth: 45.4%
[6]
  growth: 47.6%
[7]
  growth: 79.6%
[8]
  growth: 40.6%
[9]
  growth: 34%
[10]
  growth: 112%

## COc1ccc(/C=C/C(=O)Nc2ccc(-c3nc4ccc(OC)cc4s3)cc2)cc1
[1]
  growth: 110%
[2]
  growth: 102%
[3]
  growth: 105%
[4]
  growth: 109%
[5]
  growth: 101%
[6]
  growth: 104%
[7]
  growth: 108%
[8]
  growth: 92.3%
[9]
  growth: 111%
[10]
  growth: 105%

## Clc1cccc(-c2nc(-c3cccs3)no2)c1
[1]
  growth: 106%
[2]
  growth: 81.5%
[3]
  growth: 104%
[4]
  growth: 90.3%
[5]
  growth: 103%
[6]
  growth: 90.1%
[7]
  growth: 89.8%
[8]
  growth: 93.1%
[9]
  growth: 115%
[10]
  growth: 116%

## COc1ccc(/C=C2/CN(C(=O)c3ccc(C)cc3)C/C(=C\c3ccc(OC)cc3)C2=O)cc1
[1]
  growth: 32.9%
[2]
  growth: 82.7%
[3]
  growth: 98.5%
[4]
  growth: 89.4%
[5]
  growth: 68.6%
[6]
  growth: 89.1%
[7]
  growth: 86.4%
[8]
  growth: 42.1%
[9]
  growth: 116%
[10]
  growth: 95.1%

## C[N+](C)(C)c1ncnc2nc[nH]c12
[1]
  growth: 104%
[2]
  growth: 70%
[3]
  growth: 94.9%
[4]
  growth: 93.9%
[5]
  growth: 115%
[6]
  growth: 85.4%
[7]
  growth: 90.4%
[8]
  growth: 90.4%
[9]
  growth: 108%
[10]
  growth: 75.8%
